High-throughput results: PubChem BioAssay, National Center for Advancing Translational Sciences (NCATS)
AmpC inh detg = inhibitors of E. coli AmpC beta-lactamase with detergent; AmpC hydrolysis of nitrocefin, absorbance 480 nm, 0.01% Triton; Potency, µM (top dose mostly 114 µM), inactives show at the top dose activity change, negative = inhibition, most hits filed as inhibitors; hit rate 0.041% among 370,000;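 also: 0% = no-compound wells and -100% = no-enzyme wells; nearly all actives have a fitted effect of over 25% in size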
Target sequence (P00811 whole entry, looked up): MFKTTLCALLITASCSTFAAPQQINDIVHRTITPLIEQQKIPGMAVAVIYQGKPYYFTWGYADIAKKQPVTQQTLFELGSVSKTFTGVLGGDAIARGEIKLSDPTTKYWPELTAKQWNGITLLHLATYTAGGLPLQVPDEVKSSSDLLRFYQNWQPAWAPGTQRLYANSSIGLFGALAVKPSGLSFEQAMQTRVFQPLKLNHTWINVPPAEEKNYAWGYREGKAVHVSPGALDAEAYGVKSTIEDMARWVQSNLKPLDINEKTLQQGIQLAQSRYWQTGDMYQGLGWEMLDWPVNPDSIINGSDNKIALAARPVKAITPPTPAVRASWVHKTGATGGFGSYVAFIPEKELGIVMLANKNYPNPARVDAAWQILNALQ
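AmpC (5.3 nM in the dispensed reagent) in 20 mM phosphate pH 7.0 with 0.01% (detergent screen) or 0.0001% Triton X-100 was preincubated with compounds for 15 min at room temperature. Nitrocefin was then added from an 800 uM solution, and hydrolysis was followed at 480 nm.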
Sm TGR block = blocks Schistosoma mansoni thioredoxin glutathione reductase. Q962Y6. Potency, µM (top dose mostly 114 µM), for inactives: top-dose activity change, negative = inhibition, actives largely listed as inhibitors. purified TGR, DTNB reduction, TNB absorbance 405 nm. hit rate 3% among 360,000; also: % is scaled to controls: 0 for no effect and ±100 for the full control effect; nearly all actives have a fitted effect of over 60% in size
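TGR 20 nM + NADPH 100 uM (dispensed conc.), cpd preinc 15 min RT; start with NADPH (500 uM addition) then DTNB (15 mM addition). Kinetic TNB absorbance, 405 nm filter. Four-parameter Hill fit across titration.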
RE007 growth inh = less growth of the S. pombe RE007 Vpr strain | Potency, µM (top dose mostly 92.2 µM), for inactives: at the highest dose activity change, negative = less growth, usual class: inhibitors | hit rate 0.21% among 360,000 | S. pombe RE007 Vpr strain, BacTiter-Glo ATP luminescence, 24 h | AID 651644; active = well fitted falling curve with a large enough effect; inconclusive = small, poorly fitted or top-dose-only effect; inactive = no such curve, though single readings can be large or run the other way; also: % is scaled to controls: 0 for no effect and ±100 for the full control effect; nearly all actives have a fitted effect of over 50% in size
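Fission yeast strain RE007, carrying one chromosomally integrated HIV-1 vpr copy, was seeded at OD 0.01 in PMG+AL medium with 23 nL pinned compound. After 24 h at 30 °C and 99% humidity, viability was read by BacTiter-Glo luminescence.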
AmpC inh no detg = inhibitors of E. coli AmpC beta-lactamase without detergent. P00811. AmpC nitrocefin hydrolysis, absorbance 480 nm, 0.0001% Triton. Potency, µM (highest dose often 57.1 µM), for inactives: at the highest dose activity change, negative = inhibition, usual class: inhibitors. hit rate 0.52% among 330,000. AID 485341;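 also: plate controls were no compound for no effect and no enzyme for full effect; nearly all actives have a fitted effect of over 20% in size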
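20 mM phosphate pH 7.0 + 0.01% (detergent screen) or 0.0001% Triton X-100; 5.3 nM AmpC reagent; cpd preinc 15 min RT; nitrocefin (800 uM stock) to start; A480 q20 s × 4 min; Activity was normalised to no-enzyme and no-compound control wells.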
Tb PYK inh = blocks Trypanosoma brucei pyruvate kinase; hit rate 0.12% among 410,000; Q57TT1; Potency, µM (doses to about 76.8 µM), for the others: top-dose activity, negative = inhibition, usual class: inhibitors; AID 624173; TbPYK enzyme, Kinase-Glo Plus ATP luminescence, 45 min; also: % is scaled to controls: 0 for no effect and ±100 for the full control effect; nearly all actives have a fitted effect of over 50% in size
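Readout: single end-point luminescence (Kinase-Glo Plus, 10 min). Reaction conditions were TbPYK/substrate plus 130 uM ADP, 45 min at RT, pH 7.2 TEA buffer. No-enzyme wells served as controls, and data were normalized before concentration-response fitting.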
SARS PLP yeast = blocks SARS-CoV papain-like protease in a yeast assay; S. cerevisiae expressing SARS-CoV PLpro, growth rescue; Potency, µM (top dose mostly 32.9 µM), without a hit: top-dose activity, positive = growth rescue, most hits filed as activators; hit rate 0.19% among 330,000; AID 485353; calls by dose curve; also: 0% is about no effect; nearly all actives have a fitted effect of over 55% in size
* marks the source's active call; other numbers are inactive results; ? = inconclusive; · = no result given; [ ] = another dose, or the depositor's remark. A selection: hits, their analogues and other compounds. The true share with any hit is near 3.3%. Unless noted, calls follow the shape of the dose curve; as a rule, active = well fitted curve in the direction sought with a large enough effect; inconclusive = small, poorly fitted or top-dose-only effect, or another doubt; inactive = no such curve, though single readings can be large; an effect the other way counts as inactive or inconclusive. Potency is read from the fitted curve at half-maximal effect.

SMILES | AmpC inh detg | Sm TGR block | RE007 growth inh | AmpC inh no detg | Tb PYK inh | SARS PLP yeast
Cc1ccc(NC(=O)Cn2nnc(C(=O)NCc3ccc4c(c3)OCO4)c2N)cc1Cl | 2.5% | 4.9% | · | · | 0.8% | ·
CCOC(=O)CS(=O)(=O)c1nc(-c2ccc(F)cc2)cc(C(F)(F)F)n1 | -13.0% | 2.82µM* | ? | -17.9% | -5.1% | -29.4%
CC(=O)c1ccc(C(=O)N(Cc2cccnc2)c2nc3c(Cl)cccc3s2)cc1 | ? | -2.4% | · | · | -7.6%[15.4 µM] | ·
Cc1ccccc1-c1noc(-c2ccccc2OCC(=O)Nc2ccccc2[N+](=O)[O-])n1 | 26.1% | -2.2% | · | · | 5.0% | ·
CCc1ccc(C2C(C(=O)Nc3ccccc3OC)=C(C)Nc3nc(SCc4ccccc4)nn32)cc1 (stereo not drawn) | 18.1% | 2.0% | · | · | 2.9% | ·
S=c1sc2c(Cl)ncnc2n1-c1ccccc1 | 3.9% | 3.16µM* | -12.6% | -17.0% | 1.8% | -17.5%
CN1CCN(/N=C/c2nc(-c3cccc([N+](=O)[O-])c3)n3ccccc23)CC1 | -1.3% | -15.7% | 2.6% | 5.8% | -5.4% | 21.9%
COc1cc2cc(C(c3nnnn3C3CCCC3)N3CCCCCC3)c(=O)[nH]c2cc1OC (stereo not drawn) | 3.1% | 35.5µM* | -4.4% | 73.2% | -6.7% | -3.2%
Cc1ccc(S(=O)(=O)Cc2nc(-c3ccc(C(=O)NCc4ccccc4C)cc3)oc2C)cc1 | -8.7% | ? | · | · | -5.2% | ·
COc1cccc(N2CC(NC(=O)/C=C\c3ccc4c(c3)OCO4)CC2=O)c1 (stereo not drawn) | 2.0% | 14.2% | · | · | -3.8% | ·
COc1ccc(CNC(=O)c2ccc3c(c2)N(Cc2ccccc2F)C(=O)c2ccccc2S3=O)cc1 (stereo not drawn) | -13.7% | -0.6% | · | · | 2.6% | ·
O=C(CC1C(=O)NCCN1Cc1ccccc1C(F)(F)F)NC1CCC1 (stereo not drawn) | 3.3% | 39.8µM* | -14.2% | 10.1% | -1.4% | 7.7%
COc1ccc(-n2nc(C(=O)N3CCN(c4cccc(C)c4)C(C)C3)c3c4ccccc4n(C)c3c2=O)cc1Cl (stereo not drawn) | -1.4% | -12.8% | · | · | -0.1% | ·
O=C(O)c1cccc(NC2=C(n3nnc4ccccc43)C(=O)c3ccccc3C2=O)c1 | -7.0% | 44.7µM* | 15.4% | -1.5% | -7.1% | 0.1%
Cc1cc(-c2ccc(C(C)C)c(S(=O)(=O)NCc3ccco3)c2)on1 | ? | ? | 9.6% | -36.2% | -0.6% | -11.7%
COC(=O)c1cc(Cl)ccc1NC(=O)CSc1ncc(S(=O)(=O)c2ccc(Br)cc2)c(=O)[nH]1 | 10.1% | -0.5% | · | · | -1.1% | ·
Cc1c(C(=O)Oc2cc(N)n(S(C)(=O)=O)n2)cccc1[N+](=O)[O-] | -3.8% | 8.91µM* | 4.1% | -22.6% | -5.8% | -2.8%
O=C(C1CC1)N1CCN(c2nc3ccc(F)cc3s2)CC1 | 0.7% | 10.1% | · | · | 3.8% | ·
Cc1ccc(CN=Cc2[nH]c3ccc(Br)c(Cl)c3c2O)cc1 | 1.2% | 44.7µM* | -10.8% | -18.2% | -2.6% | -34.9%
Cc1oc(S(=O)(=O)N2CCCCC2)cc1NC(=O)Nc1ccc(F)cc1 | -3.0% | 10µM* | -0.4% | -44.3% | 2.7% | -0.5%
CCCOC(=O)c1ccc(NC(=O)C2CC(=O)N(c3ccc(C)cc3)C2)cc1 (stereo not drawn) | 3.6% | 11.4% | · | · | 0.3% | ·
Cc1nc2c(C(=O)NCCc3ccccc3)cnn2c(C)c1Cc1c(F)cccc1Cl | 1.4% | 6.1% | · | · | 1.1% | ·
OC(C#Cc1ccccn1)c1cccs1 (stereo not drawn) | 7.2% | 1.41µM* | -31.7% | -0.3% | 2.9% | -2.4%
CC(=C/c1ccco1)/C=N/NC(=O)c1ccncc1 | 3.1% | 44.7µM* | -5.8% | -18.4% | 3.0% | -2.0%
O=C(N/N=C/c1ccc([N+](=O)[O-])o1)C1CCCC1 | -6.9% | ? | -2.4% | -19.4% | -9.5% | 5.4%
SMILES | AmpC inh detg | Sm TGR block | RE007 growth inh | AmpC inh no detg | Tb PYK inh | SARS PLP yeast
CC(=O)N1CCN(C(=O)CCc2nnc(CCCCc3ccccc3)o2)CC1 | 0.7% | 44.7µM* | 5.4% | -10.7% | 0.8% | 1.4%
COc1cc(C2NC(=O)c3ccccc3O2)cc(OC)c1OC (stereo not drawn) | -11.7% | 0.0% | -3.8% | -12.2% | -1.0% | -0.2%
O=C1C(Cl)=C(NCC2CCCO2)C(=O)N1c1ccccc1 (stereo not drawn) | 2.3% | 50.1µM* | -4.9% | -15.3% | 2.1% | -5.2%
CCOC(=O)COc1ccc(CC)cc1C(=O)c1ccn2nc(-c3ccccc3)cc2n1 | -3.3% | -8.8% | · | · | -1.6% | ·
Cc1ccc(C)n1-c1ccc(C(=O)N2CCOCC2)cc1 | -0.5% | 8.91µM* | -3.5% | 78.7% | 2.9% | 3.4%
CCOC(=O)C1=C(CN2CCN(c3cc(C)ccc3C)CC2)NC(=O)NC1c1ccccc1 (stereo not drawn) | -12.3% | -1.4% | · | · | 6.3% | ·
CCc1ccc(-c2cc3c(N4CCN(c5ccccc5)CC4)nccn3n2)cc1 | -5.6% | 1.0% | · | · | 5.0% | ·
N=c1c[n+](C2CCCCC2)[n-]o1 | ? | 1.6% | -4.4% | -22.2% | -0.1% | -5.5%
CC(C)N1[N]C(=C2C=c3cc(O)ccc3=N2)c2c(N)ncnc21 | · | · | · | · | 6.3% | ·
CCN1CCN(C(c2cccnc2)c2c(NC(=O)c3ccco3)sc(C)c2C)CC1 (stereo not drawn) | ? | 20µM* | -9.8% | 18.0% | -2.0% | -0.9%[6.58 µM]
O=C(/C=C/N1CCOCC1)c1cc2ccccc2o1 | -5.5% | ? | -11.4% | -45.4% | -7.0% | -11.6%
CCCN(Cc1cc2cc(OC)ccc2[nH]c1=O)C(=O)c1ccco1 | 2.4% | 39.8µM* | 0.8% | -18.7% | -0.6% | -1.7%
O=C1/C(=C\c2cc(Br)cc(Br)c2O)SC(=S)N1Cc1ccccc1 | -3.6% | 39.8µM* | -28.7% | -40.2% | -23.2% | -2.0%
Cc1cc(C)cc(NC(=O)C(OC(=O)c2ccc(NC(=O)CC#N)cc2)c2ccccc2)c1 (stereo not drawn) | -9.8% | -2.2% | 25.1% | 11.2µM* | 4.5% | 11.1%
Cc1ccc(N(CC(O)COCc2ccco2)S(=O)(=O)c2ccc(C)cc2)cc1 (stereo not drawn) | ? | 8.91µM* | -5.5% | 0.9% | -6.1% | -10.1%
O=C(Cc1cc(=O)[nH]c(=O)[nH]1)N1CCN(CCO)CC1 | 5.4% | 31.6µM* | 18.4% | -6.3% | -0.9% | 9.4%
CCn1ccc2cc(S(=O)(=O)N3CCC(C(=O)NCc4cccc(C)c4)CC3)ccc21 | 1.1% | 1.7% | · | · | -1.5% | ·
